TbREL1 inh: TbREL1 RNA ligase inhibitors, primary screen, biochemical, FRET fluorescence | RNA-editing ligase 1, mitochondrial (Trypanosoma brucei brucei), P86926 | TbREL1 RNA ligation | inhibition, % at 9.66 µM | hit rate 0.49% among 89,000 | AID 1117264, 2014;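 active = inhibition above the mean inhibition across all screened compounds plus 3 SD, cut at about 11% in these data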;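 also: 0% = plate median of test wells and 100% = NSC42067 control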
Target sequence (P86926 whole entry, looked up): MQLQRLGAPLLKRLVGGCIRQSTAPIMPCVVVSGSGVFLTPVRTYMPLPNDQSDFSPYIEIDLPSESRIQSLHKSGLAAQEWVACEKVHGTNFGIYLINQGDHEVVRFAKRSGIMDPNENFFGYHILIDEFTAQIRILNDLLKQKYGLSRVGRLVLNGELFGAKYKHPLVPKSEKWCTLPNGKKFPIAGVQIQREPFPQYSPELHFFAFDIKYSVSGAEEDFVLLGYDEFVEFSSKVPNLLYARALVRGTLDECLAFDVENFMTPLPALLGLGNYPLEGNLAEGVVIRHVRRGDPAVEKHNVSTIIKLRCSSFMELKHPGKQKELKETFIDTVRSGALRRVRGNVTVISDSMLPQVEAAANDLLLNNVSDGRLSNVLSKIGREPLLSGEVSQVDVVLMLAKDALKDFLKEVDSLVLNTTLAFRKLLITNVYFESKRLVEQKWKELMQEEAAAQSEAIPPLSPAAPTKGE
Active calls of the source: *. This is one part of a sample in which hits are shown more often than they occur.

CCOc1ccc(-n2c(COc3ccc(C)cc3)nnc2SCC(=O)Nc2ccc(F)c(F)c2)cc1 was read as TbREL1 inh -1.
Screening C=CCN=C1NC(c2ccc(C(F)(F)F)cc2)C(C(=O)OC)=C(C)N1Cc1ccccc1C(F)(F)F (centres undefined) returned TbREL1 inh 10.
Cc1ccc(NC(=S)NNC(=O)CSc2nnc(SCc3cccc4ccccc34)s2)cc1 was read as TbREL1 inh -9.
For O=C(NN1C(=O)/C(=C/C=C/c2ccco2)SC1=S)c1ccccc1O the results were TbREL1 inh 86*.
C=CC(=O)Nc1ccc(N(C)c2ccnc(Nc3ccc(N4CCN(C)CC4)cc3)n2)cc1 was read as TbREL1 inh 12*.
For COCCN(C(=O)COC(=O)c1cc2c(s1)CCC2)c1c(N)n(Cc2ccccc2)c(=O)[nH]c1=O the results were TbREL1 inh 27*.
Screening CC(C)(C)c1csc(NC(=O)Cn2c(=O)oc3ccccc32)n1 returned TbREL1 inh 6.
`COc1cc(-c2oc3cc(O)cc(O)c3c(=O)c2O[C@@H]2O[C@H](COC3O[C@@H](C)[C@H](O)[C@@H](O)[C@H]3O)[C@@H](O)[C@H](O)[C@H]2O)ccc1O` (some centres undefined) gave TbREL1 inh -4.
`CCN(C(=O)COC(=O)c1ccc(Sc2ncn[nH]2)c([N+](=O)[O-])c1)c1ccccc1C` gave TbREL1 inh -3.
C[C@H]1[C@@H](OC(=O)NCc2cccc(Cl)c2)CC[C@@]23CCCN2C(=O)CCC[C@@H]13 was read as TbREL1 inh 1.
For O=C(O)c1ccc(N2C(=O)CSC2=S)cc1 the results were TbREL1 inh 3.
For COc1ccccc1-c1c(C)nn2c(N3CCC(C)CC3)cc(C)nc12 the results were TbREL1 inh -1.
`C=CCOC(=O)C(CO)NC(=O)CCCC(=O)O` (centres undefined) gave TbREL1 inh 5.
For O=C(OCC#CCSc1nnc(-c2cccc3ccccc23)o1)c1ccccc1F the results were TbREL1 inh -1.
O=C(CSc1nnc(Cn2c(=O)sc3ccccc32)n1-c1ccccc1)N1CCCCCC1 was read as TbREL1 inh 12*.
Cc1ccc(CNCCC2=CCCCC2)cc1 was read as TbREL1 inh 11*.
Screening COc1ccc(CNCCC(c2ccccc2)c2ccc(OC(C)C)cc2)cc1OC (centres undefined) returned TbREL1 inh 10.
For O=S(=O)(c1ccc(Cl)cc1)N1CCN(Cc2ccc(O)c3ncccc23)CC1 the results were TbREL1 inh 0.
Screening COC(=O)c1ccc(N2C(=O)CC(Sc3n[nH]c(C)n3)C2=O)cc1 (centres undefined) returned TbREL1 inh 3.
For C/C(=N\NC(=O)C1CC1)c1ccc(C)c(C)c1 the results were TbREL1 inh -2.
`C#CCNC(=O)CSCc1nc(-c2ccc(OCC)cc2)oc1C` gave TbREL1 inh 1.
For COc1ccc(Cl)cc1S(=O)(=O)N1CCCC(C(=O)NCc2ccccn2)C1 (centres undefined) the results were TbREL1 inh -2.
For COc1ccc(CN2C(=O)COc3ccccc3C2c2nnnn2C2CCCCC2)cc1 (centres undefined) the results were TbREL1 inh -1.
`COc1cc(C(=O)O)ccc1OCc1ccccc1` gave TbREL1 inh 3.
Screening COC(=O)[C@@]1(C(C)C)N=C(c2cc(OC)c(OC)c(OC)c2)[C@]2(O1)C(=O)N(Cc1cn(Cc3ccccc3)nn1)c1ccc(F)cc12 returned TbREL1 inh 3.
CCCCNCCCOc1cc(Cl)ccc1Cl was read as TbREL1 inh -1.
Screening Cc1cc(-c2n[nH]c(=S)n2N=Cc2ccc(OCc3ccccc3)cc2)n[nH]1 returned TbREL1 inh -2.
Screening NS(=O)(=O)c1ccc(NC(=O)c2ccc(S(=O)(=O)N3CCOCC3)o2)cc1 returned TbREL1 inh -1.
For COC(=O)C1=C(C)N(Cc2ccccc2)C(=NCCc2c[nH]c3ccccc23)N[C@H]1c1cccc(F)c1 the results were TbREL1 inh 4.
For CCCC1CCC2(CC1)CCC2OC(=S)Nc1ccccc1Cl (centres undefined) the results were TbREL1 inh -2.
For CN1CC(=O)N2[C@@H](C[C@]3(c4c[nH]c5ccccc45)c4ccccc4N(S(=O)(=O)c4ccccc4)[C@H]23)C1=O the results were TbREL1 inh 0.
`CCOc1ccc(C(=O)Cc2ccc3oc(C(=O)O)cc3c2)c(O)c1` gave TbREL1 inh -2.
For Cc1ccc(S(=O)(=O)NCC2CN(S(=O)(=O)c3ccc(C)cc3)c3ccccc3C(=O)N2c2ccc(F)cc2)cc1 (centres undefined) the results were TbREL1 inh -4.
Screening O=C(O)c1ccc(CSc2nnc(-c3ccncc3)n2-c2ccc(Br)cc2)cc1 returned TbREL1 inh 9.
Screening CCC(C)[C@H](NC(=O)OC(C)(C)C)C(=O)N[C@@H](Cc1ccccc1)C(=O)OC (some centres undefined) returned TbREL1 inh 2.
Screening O=C(N[C@H](C(=O)N1CCC[C@H]1C(=O)NCCc1ccccc1Cl)C1CCCCC1)c1cccs1 returned TbREL1 inh -3.
For Cc1ccc(-n2c(Cc3cccs3)nnc2SCC(=O)Nc2ccccc2-c2ccccc2)cc1 the results were TbREL1 inh 0.
Screening CC(=O)c1ccc(N2CCN(S(=O)(=O)c3ccc4c(c3)C(Cl)(Cl)C(=O)N4)CC2)cc1 returned TbREL1 inh 11*.
`CN(C)CCNc1ncnc2ccccc12` gave TbREL1 inh 1.
Screening O=C(COC(=O)Cc1ccc(Br)cc1)NC1CC1 returned TbREL1 inh -1.
For Nc1ccc2nc(-c3ccccn3)[nH]c2c1 the results were TbREL1 inh 0.
N#C/C(=C/c1cccc(O)c1)C(=O)NCc1ccc(Cl)cc1 was read as TbREL1 inh 4.
For O=C1c2sc3nc4n(c(=O)c3c2CCC1Br)CCCCC4 (centres undefined) the results were TbREL1 inh 16*.
CCc1ccc(CNCC(=O)N2CCC3(CC2)OCCO3)s1 was read as TbREL1 inh -2.
`COc1ccc(-c2c(O)c(C#N)c(-c3ccccc3)n(-c3ccc(OC)cc3)c2=O)cc1` gave TbREL1 inh -4.
Nc1c(C(=O)N2CCN(c3ccccc3)CC2)nnn1Cc1ccc(Cl)cc1 was read as TbREL1 inh 8.
`CC(C)C[C@@H]1CN=C(N)N1C[C@@H]1CCCN1C[C@@H](C(C)C)N1C[C@@H](Cc2ccccc2)N(CCCC2CCCC2)C1=N` gave TbREL1 inh 13*.
For COc1ccc(OC)c(S(=O)(=O)N(CC(=O)NC2CCC(C)CC2)c2cc(C)cc(C)c2)c1 (centres undefined) the results were TbREL1 inh 3.
For COc1cc(OC)c(-c2c3cc(O)c(=O)cc-3oc3cc(O)c(O)cc23)cc1OC the results were TbREL1 inh 20*.
CN(C)c1cccc(-c2cnc(N3CCC(C(N)=O)CC3)s2)c1 was read as TbREL1 inh -7.
`COc1ccccc1CNC(=O)N1CCC(c2nc3ccc(Cl)cc3[nH]2)CC1` gave TbREL1 inh 1.
`COCCCNC(=O)C[C@H]1C[C@@]2(C(=O)OC)C(=C[C@H](COCc3ccccc3)O[C@@H]2C)N(Cc2cccc3ccccc23)C1=O` gave TbREL1 inh -3.

Assay outcomes: PubChem BioAssay, The Scripps Research Institute Molecular Screening Center
